Measured values as given in PubChem BioAssay AID1347048 (National Center for Advancing Translational Sciences (NCATS), 2019).
The campaign covered roughly 76,000 compounds. About 1,200 (1.6%) were called active. Where a call stands in place of a potency, no number is given. About 4% were inconclusive and are not listed. The sample holds actives, similar compounds and a random draw of the others, so the mix is not that of the screen. The call rests on the fitted dose curve.

The molecules below were run against Atrial natriuretic peptide receptor 1 (Homo sapiens) (UniProt P16066) (assay: Natriuretic polypeptide receptor (hNpr1) antagonism - Primary qHTS). Settings: HEK293 hNpr1 GloSensor cGMP, ANP-stimulated luminescence; series mostly up to 70.6 µM.
Chain of Atrial natriuretic peptide receptor 1 (Homo sapiens) (P16066 whole entry, looked up): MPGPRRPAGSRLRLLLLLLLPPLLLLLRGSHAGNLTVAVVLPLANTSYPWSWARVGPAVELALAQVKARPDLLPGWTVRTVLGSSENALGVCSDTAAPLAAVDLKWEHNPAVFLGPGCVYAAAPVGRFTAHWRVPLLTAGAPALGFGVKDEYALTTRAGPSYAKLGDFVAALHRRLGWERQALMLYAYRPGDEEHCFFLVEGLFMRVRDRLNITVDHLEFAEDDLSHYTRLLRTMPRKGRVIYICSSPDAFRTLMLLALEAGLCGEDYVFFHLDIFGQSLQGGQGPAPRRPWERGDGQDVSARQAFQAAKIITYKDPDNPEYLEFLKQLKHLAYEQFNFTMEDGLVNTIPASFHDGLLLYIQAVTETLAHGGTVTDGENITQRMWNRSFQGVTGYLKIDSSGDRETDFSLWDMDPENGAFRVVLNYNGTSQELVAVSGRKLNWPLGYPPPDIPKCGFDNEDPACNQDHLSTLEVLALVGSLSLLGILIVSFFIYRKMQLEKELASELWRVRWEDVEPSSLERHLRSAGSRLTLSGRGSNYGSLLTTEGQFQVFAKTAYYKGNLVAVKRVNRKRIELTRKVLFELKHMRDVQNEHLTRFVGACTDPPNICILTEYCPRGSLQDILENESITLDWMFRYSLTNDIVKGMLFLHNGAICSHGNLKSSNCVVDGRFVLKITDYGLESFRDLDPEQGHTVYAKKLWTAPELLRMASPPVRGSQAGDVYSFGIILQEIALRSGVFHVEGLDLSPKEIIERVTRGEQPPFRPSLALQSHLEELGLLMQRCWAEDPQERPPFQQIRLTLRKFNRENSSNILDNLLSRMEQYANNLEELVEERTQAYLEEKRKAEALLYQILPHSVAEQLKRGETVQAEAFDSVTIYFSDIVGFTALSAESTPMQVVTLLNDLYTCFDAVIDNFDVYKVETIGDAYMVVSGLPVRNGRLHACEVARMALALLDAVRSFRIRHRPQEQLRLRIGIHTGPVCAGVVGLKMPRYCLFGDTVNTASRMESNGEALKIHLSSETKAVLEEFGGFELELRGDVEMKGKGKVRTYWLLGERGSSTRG
From the text: Pruritus or itch, is an irritating skin sensation that creates a need to scratch, and ranges from mildly unpleasant and passing to acute and persistent sensations. […] Conventional treatments include topical anti-inflammatory agents, anti-histamines, and emollients, which are aimed at managing the itchy sensation and not the underlying disease. The treatment of pruritus remains a diagnostic and therapeutic challenge. Neurotransmission in the spinal cord from primary pruriceptors to second order neurons is a necessary step that eventually results in the sensation of itch. At this synapse, primary pruriceptors use the neuropeptide natriuretic polypeptide B (NppB) to activate its cognate receptor Natriuretic polypeptide receptor 1 (Npr1) on second order neurons. Inhibition of this step is a new potential strategy to inhibit acute and chronic itch. In order to identify small molecular compounds that can inhibit the Npr1 receptor we developed a high-throughput assay to probe inhibition of the receptor guanylate cyclase Npr1. The assay was designed taking advantage of Promega's GloSensor[TM] technology (Fan, F. et al. 2008). It involves the expression of a cyclic guanosine monophosphate (cGMP) biosensor, comprised of a firefly luciferase variant that was coupled to the cGMP binding domain of human phosphodiesterase 5A, and loading of cells with a cell-permeable luciferase substrate to monitor cGMP production by Npr1 in real time in live cells. In detail, we generated human embryonic kidney 293 cells stably expressing the human Npr1 and the cGMP GloSensor[TM] pGS-40F. Stimulating these cells with the Npr1 agonists human NppA or NppB, luciferase-induced light production could be detected in a dose-dependent manner. We also generated HEK293 cells stably expressing human Npr2 and pGS-40F and cells only expressing pGS-40F to conduct secondary counter screens. In these cells, NppC or sodium nitroprusside were used to stimulate Npr2 or soluble guanylate cyclase which is endogenously expressed in HEK293 cells, respectively. REFERENCE F. Fan, B. F. Binkowski, B. L. Butler, P. F. Stecha, M. K. Lewis, K. V. Wood, Novel genetically encoded biosensors using firefly luciferase. ACS Chem. Biol., 2008, 3: 346-351 .
PROTOCOL TABLES (as described by Inglese J, Shamu CE and Guy RK. 2007) SEQUENCE No. (e.g., 1, 2, 3, etc.); […] (e.g., Cells, Incubation, Reagent, etc.); VALUE and DESCRIPTION. GLOSENSOR PROTOCOL 1. Cells. Seed 1500 HEK293 cGMP-sensor cells expressing hNpr1 per well in 4uL into Greiner 1536-well white/solid bottom high base, tissue culture-treated plates. 2. Incubation. Incubate plated cells at 37C in 5% CO2, 95% RH overnight. 3. Reagent. Add 1uL per well GloSensor reagent from Promega (2% final concentration) or CO2 independent media vehicle control to respective columns of Greiner 1536-well plates. 4. Incubation. Incubate plated cells at room temperature for 2 h, protect from light. 5. Compounds. Library compounds and A-71915 control added at 23 nL per well, transferred by Pin Tool. 6. Incubation. Incubate plated cells for 30 min. at room temperature, protect from light. 7. Detector. GloSensor baseline pre-read luminescence measured using CCD-based camera (Viewlux). 8. Compound. Add 1uL of hNppA peptide to 0.1 nM final concentration to stimulate hNpr1 or CO2 independent media as vehicle control. 9. Incubation. Incubate treated cells at room temperature for 20 min., protect from light. 10. Detector. GloSensor post-hNppA luminescence measured using CCD-based camera (Viewlux). NOTES (numbers refer to Sequence numbers above) 1. HEK293 cells expressing hNpr1 and GIP/pGS-40F grown to 85-95% confluence (48-72 h) in T175 culture flasks (CO2 independent media supplemented with 10% FBS, 1% Pen/Strep antibiotics and 1 ug/mL puromycin). Trypsinize and harvest cells from T175 culture flasks and filter through 40 um cell strainer. Cells counted with Invitrogen Countess (30,000,000 - 50,000,000 cells/flask). […]
Further: nearly all actives have a fitted effect of over 60% in size.
Potency means the concentration at half of the fitted maximal effect.

Row | SMILES | Potency
1 | CCCS(=O)(=O)NC[C@H]1C[C@@H]2CCN1C[C@@H]2c1cc(-c2ccccc2)nc(C)n1 | inactive
2 | COc1cc2c(cc1OCc1ccncc1)NC(=O)C21CCN(c2ncc(F)cn2)CC1 | 20 µM (active)
3 | COc1ccc(C(=O)N2[C@H]3CC[C@@H]2c2cnc(-c4ccccc4)nc2C3)c(OC)c1 | inactive
4 | COc1cc2c(cc1OCc1ccccc1)NC(=O)C21CCN(C(=O)C(C)C)CC1 | inactive
5 | COc1cc2c(cc1OCc1ccccc1)NC(=O)C21CCN(CCC(C)C)CC1 | inactive
6 | O=C(NCc1ccccc1)[C@H]1CN2CCC1C[C@@H]2Cn1cc(-c2ccc(F)cc2)nn1 (stereo not given in full) | inactive
7 | COc1cc2c(cc1OCc1ccncc1)NC(=O)C21CCN(c2ncccn2)CC1 | inactive
8 | CCC(CC)c1cc([C@H]2CN3CC[C@H]2C[C@@H]3CNS(=O)(=O)c2ccccc2C#N)nc(-c2ccncc2)n1 | inactive
9 | CCC(CC)c1cc([C@H]2CN3CC[C@H]2C[C@@H]3CNC(=O)NCc2ccccc2)nc(-c2ccncc2)n1 | 11.2 µM (active)
10 | Cc1nc(-c2ccccc2)cc([C@H]2CN3CC[C@H]2C[C@@H]3CNC2CCN(C)CC2)n1 | inactive
11 | COc1cc2c(cc1Oc1cccc(N(C)C)c1)NC(=O)C21CCN(Cc2ccccn2)CC1 | 10 µM (active)
12 | Cc1nc(-c2ccccc2)cc([C@H]2CN3CC[C@H]2C[C@@H]3CNC2CCOCC2)n1 | inactive
13 | COc1cc2c(cc1OCc1ccncc1)NC(=O)C21CCN(Cc2ccccn2)CC1 | inactive
14 | COc1cc2c(cc1Oc1ccccc1)NC(=O)C21CCN(c2ccnc(C)n2)CC1 | inactive
15 | CN(Cc1ccccc1)C[C@H]1CN2CC[C@H]1C[C@@H]2CNC(=O)Nc1cccc(C#N)c1 | inactive
